Five compounds from PubChem BioAssay can be followed below.

Assay [1] in a line: growth inhibition of DIPG glioma cells, dose response, cell-based, SU-DIPG-XVII, MIPE5.0, CellTiter-Glo, qHTS (AID 1347060; cut-off not given, nearly all actives have AC50 up to about 26 µM;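 on AC50: cells exposed to compound for 48 hours before viability readout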). To be noted: SU-DIPG-XVII viability, CellTiter-Glo ATP luminescence.
A short description of assay [2]: growth inhibition of DIPG glioma cells, dose response, cell-based, SU-DIPG-XIII, MIPE5.0, CellTiter-Glo, qHTS (AID 1347064; cut-off not given, nearly all actives have AC50 up to about 23 µM;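 on AC50: cells exposed to compound for 48 hours before the viability read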). To be noted: SU-DIPG-XIII viability, CellTiter-Glo ATP luminescence. For orientation: ATP-based viability assays read luminescence as a measure of living cells.
Assay [3] in a line: viability loss in pontine glioma line – cell-based, SU-DIPG-XXV, MIPE5.0, CellTiter-Glo, qHTS, dose response (AID 1347065; cut-off not given, nearly all actives have AC50 up to about 26 µM;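 further: cells exposed to compound for 48 hours before ATP readout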). The settings on record: CellTiter-Glo ATP luminescence.
A short description of assay [4]: JHH-DIPG-1 glioma cell viability, MIPE5.0 library, CellTiter-Glo luminescence, qHTS (AID 1347067; cut-off not given, nearly all actives have AC50 up to about 26 µM;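 further: cells exposed to compound for 48 hours before readout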). The settings on record: JHH-DIPG-1 glioma viability, CellTiter-Glo ATP luminescence.
The nature of assay [5]: SU-DIPG-XXV glioma cell viability, MIPE5.0 library, qHTS (AID 1347068; cut-off not given, nearly all actives have IC50 up to about 30 µM;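 on IC50: cells exposed to compound for 48 hours before viability readout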).
Assay [6] in a line: ovarian cancer cell viability with rucaparib, profiling panel, oncology-focused library, rucaparib conditional (AID 1508598). The settings on record: patient-derived ovarian cancer cells, CellTiter-Glo viability, 144 h, stronger effect = lower value.
Assay [7] in a line: sensitizers of A549 cells to miR-34 induction, primary screen, imaging, A549 dox-inducible miR-34, nuclei and caspase counts (AID 1347080;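 active means compounds whose cell count with miR-34 switched on is under 0.7 times the count with it off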). To be noted: A549 miR-34 inducible, Hoechst nuclei count, 48 h.
Assay [8] in a line: survival rescue of mitochondrial mutant cells in low glucose, primary screen, MELAS cybrids, Rieske KO mouse fibroblasts, CellTiter-Glo (AID 1508586;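 active means mean z-score across replicates of 1.96 or higher in either the MELAS or the Rieske mutant cell line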;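 further: z relative to plate mean and SD of compound and empty wells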).
Setting [9] is: stronger effect = lower value, cell number ratio, induced over uninduced.
The mark [10] stands for this setting: measured here: relative caspase fold change +Dox/-Dox.
[11] abbreviates: measured here: total cells with miR-34 induction, stronger effect = lower value.
The mark [12] stands for this setting: measured here: total cells without miR-34 induction.
Setting [13] is: MELAS cybrid survival, CellTiter-Glo 48 h, stronger effect = higher value.
Where [14] appears, read: Rieske KO mouse fibroblast survival, CellTiter-Glo 72 h.

Records with an inconclusive call do not appear. Calls of active or inactive are those of the source.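 How the source made its calls, unless noted: active means normalized viability below 100% at a tested concentration; inactive means the rest.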

In general, viability refers to a read-out of living cells in per cent, often relative to untreated cells. For `Cc1nnc(C(C)C)n1C1CC2CCC(C1)N2CC[C@H](NC(=O)C1CCC(F)(F)CC1)c1ccccc1` (some centres undefined), the compound was classed as inactive in assay [1], in assay [2], in assay [3], in assay [4] and in assay [5]. The viability in assay [6] (at 0.000305 µM, OCI-C5x cells, with rucaparib 10 µM, 100% = cells with rucaparib alone) is 106% (inactive); in assay [6] (at 0.000305 µM, OCI-C5x cells, without rucaparib), 101% (inactive); in assay [6] (at 0.000305 µM, OCI-P5x cells, with rucaparib 20 µM, 100% = cells with rucaparib alone), 85.1% (active); in assay [6] (at 0.000305 µM, OCI-P5x cells, without rucaparib) it was 83.1% (active); in assay [6] (at 0.00122 µM, OCI-C5x cells, with rucaparib 10 µM, 100% = cells with rucaparib alone) it was 107% (inactive); in assay [6] (at 0.00122 µM, OCI-C5x cells, without rucaparib), 98.5% (active). Further, the viability in assay [6] (at 0.00122 µM, OCI-P5x cells, with rucaparib 20 µM, 100% = cells with rucaparib alone) was 86.3% (active); in assay [6] (at 0.00122 µM, OCI-P5x cells, without rucaparib), 79.3% (active); in assay [6] (at 0.00488 µM, OCI-C5x cells, with rucaparib 10 µM, 100% = cells with rucaparib alone), 105% (inactive); in assay [6] (at 0.00488 µM, OCI-C5x cells, without rucaparib), 107% (inactive); in assay [6] (at 0.00488 µM, OCI-P5x cells, with rucaparib 20 µM, 100% = cells with rucaparib alone), 86.7% (active); in assay [6] (at 0.00488 µM, OCI-P5x cells, without rucaparib), 91.1% (active). In addition, the viability in assay [6] (at 0.0195 µM, OCI-C5x cells, with rucaparib 10 µM, 100% = cells with rucaparib alone) was 113% (inactive); in assay [6] (at 0.0195 µM, OCI-C5x cells, without rucaparib), 107% (inactive); in assay [6] (at 0.0195 µM, OCI-P5x cells, with rucaparib 20 µM, 100% = cells with rucaparib alone) it was 90.9% (active); in assay [6] (at 0.0195 µM, OCI-P5x cells, without rucaparib), 90.2% (active); in assay [6] (at 0.0781 µM, OCI-C5x cells, with rucaparib 10 µM, 100% = cells with rucaparib alone), 117% (inactive); in assay [6] (at 0.0781 µM, OCI-C5x cells, without rucaparib), 107% (inactive). For the same compound, the viability in assay [6] (at 0.0781 µM, OCI-P5x cells, with rucaparib 20 µM, 100% = cells with rucaparib alone) is 96% (active); in assay [6] (at 0.0781 µM, OCI-P5x cells, without rucaparib), 94% (active); in assay [6] (at 0.313 µM, OCI-C5x cells, with rucaparib 10 µM, 100% = cells with rucaparib alone), 111% (inactive); in assay [6] (at 0.313 µM, OCI-C5x cells, without rucaparib) it was 99.8% (active); in assay [6] (at 0.313 µM, OCI-P5x cells, with rucaparib 20 µM, 100% = cells with rucaparib alone), 95.9% (active); in assay [6] (at 0.313 µM, OCI-P5x cells, without rucaparib) it was 94.1% (active). Also, the viability in assay [6] (at 1.25 µM, OCI-C5x cells, with rucaparib 10 µM, 100% = cells with rucaparib alone) is 118% (inactive); in assay [6] (at 1.25 µM, OCI-C5x cells, without rucaparib), 108% (inactive); in assay [6] (at 1.25 µM, OCI-P5x cells, with rucaparib 20 µM, 100% = cells with rucaparib alone), 98.8% (active); in assay [6] (at 1.25 µM, OCI-P5x cells, without rucaparib), 93.2% (active); in assay [6] (at 5 µM, OCI-C5x cells, with rucaparib 10 µM, 100% = cells with rucaparib alone), 108% (inactive); in assay [6] (at 5 µM, OCI-C5x cells, without rucaparib) it was 112% (inactive). Besides, the viability is 96.7% (active) in assay [6] (at 5 µM, OCI-P5x cells, with rucaparib 20 µM, 100% = cells with rucaparib alone) and 95.4% (active) in assay [6] (at 5 µM, OCI-P5x cells, without rucaparib).

By AC50 is commonly meant the concentration giving half of the maximal activity seen. For `CN(C)c1ccc(-c2nc3ncc(Cl)c(N4CCN(CC(=O)Nc5nccs5)CC4)c3[nH]2)cc1`, the AC50 is 2290 nM (active) in assay [1], 7230 nM (active) in assay [2], 3230 nM (active) in assay [3] and 2290 nM (active) in assay [4]. In addition, in assay [5], the outcome was inactive. Also, the values for the fold change in assay [7] (setting [9]) and in assay [7] (setting [10]) were 1.06 (inactive) and 0.825, respectively. For the same compound, the cell count is 2120 in assay [7] (setting [11]) and 2000 in assay [7] (setting [12]). Moreover, the z-score was 2.54 (active) in assay [8] (setting [13]) and -0.697 in assay [8] (setting [14]).

For orientation: IC50 means the concentration that inhibits the measured activity by half. With `CN(C)C1CCN(C(=O)c2ccc(NC(=O)Nc3ccc(-c4nc(N5CCOCC5)nc(N5CCOCC5)n4)cc3)cc2)CC1`, the AC50 is 332 nM (active) in assay [1], 833 nM (active) in assay [2], 295 nM (active) in assay [3] and 417 nM (active) in assay [4]. In assay [5], the IC50 was 742 nM (active).

`c1ccc2c(-c3cnn4cc(-c5ccc(N6CCNCC6)cc5)cnc34)ccnc2c1`: the half-maximal activity concentration (AC50) in assay [1] is 3320 nM (active); in assay [2] it was 5250 nM (active); in assay [3], 2630 nM (active); in assay [4], 2630 nM (active). In addition, the IC50 in assay [5] was 5900 nM (active).

Take `Cc1cc(Nc2ncc(Cl)c(Nc3ccccc3S(=O)(=O)C(C)C)n2)c(OC(C)C)cc1C1CCNCC1`: the AC50 is 2950 nM (active) in assay [1], 1320 nM (active) in assay [2], 934 nM (active) in assay [3] and 1660 nM (active) in assay [4]. The 50% inhibitory concentration (IC50) in assay [5] is 3320 nM (active). Further, the results for the fold change in assay [7] (setting [9]) and in assay [7] (setting [10]) were 0.935 (inactive) and 0.748, respectively. Further, the cell count in assay [7] (setting [11]) was 3290; in assay [7] (setting [12]), 3520. In addition, the z-score was -0.455 (inactive) in assay [8] (setting [13]) and -0.428 in assay [8] (setting [14]).
